Experimental data taken from article PMC9838217, “Structure of SALL4 zinc finger domain reveals link between AT-rich DNA binding and Okihiro syndrome”.
Positions count from the first letter of the chain named.

These sequences were tested against T1, SALL4 ZFC4 R900W (HT-SELEX) (Mus musculus, UniProt Q8BX22 870-940, R900W) (assay: HT-SELEX; high values mean tight binding). Details: protein: recombinant; vector His6-GST; dsDNA, one strand shown.
T1 sequence: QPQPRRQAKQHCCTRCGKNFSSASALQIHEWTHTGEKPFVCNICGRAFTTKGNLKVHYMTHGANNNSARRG
Method in brief: (§1)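 In triplicate selections of up to 6 cycles, purified recombinant mouse SALL4 zinc finger cluster 4 (residues 870–940, 1 µg) was incubated 10 min at room temperature with library DNA (1.5 µg, then 200 ng) in 100 µl of 10 mM Tris–HCl pH 7.5, 50 mM NaCl, poly(dI-dC) and DTT, and complexes were captured on Ni2+ beads, washed and PCR-amplified. Sequencing was done on MiSeq with scanning for 6-mers. The binding signal is each canonical k-mer's read fraction, reported as fold change against the initial random library.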
ATGAAG gave a binding signal of 1.68 ± 0.108 fold-change vs cycle 0. AAGTAG gave a binding signal of 1.52 ± 0.0706 fold-change vs cycle 0. AACCGT gave a binding signal of 0.776 ± 0.0238 fold-change vs cycle 0. CAGAAG gave a binding signal of 0.933 ± 0.0195 fold-change vs cycle 0. With GACTTA the binding signal was 1.4 ± 0.0678 fold-change vs cycle 0. For GACACA, the binding signal was 0.754 ± 0.0153 fold-change vs cycle 0. For ATACAG, the binding signal was 1.41 ± 0.0818 fold-change vs cycle 0. CTCTAC showed a binding signal of 0.917 ± 0.016 fold-change vs cycle 0. In the case of CGTTAA, the binding signal is reported as 1.25 ± 0.0783 fold-change vs cycle 0. For ACAGAC, the binding signal was 0.791 ± 0.00124 fold-change vs cycle 0. In the case of AATCTG, the binding signal is reported as 1.28 ± 0.0883 fold-change vs cycle 0. Work on ATACAT yielded a binding signal of 2.02 ± 0.0564 fold-change vs cycle 0. GATCCC gave a binding signal of 0.62 ± 0.0104 fold-change vs cycle 0. In the case of CAGACC, the binding signal is reported as 0.461 ± 0.0322 fold-change vs cycle 0. Sequence ATTCTA has a binding signal of 2.07 ± 0.113 fold-change vs cycle 0. With GCAGAA the binding signal was 0.629 ± 0.0163 fold-change vs cycle 0. Sequence TACAAA has a binding signal of 1.82 ± 0.0757 fold-change vs cycle 0. AAATAC gave a binding signal of 1.68 ± 0.0912 fold-change vs cycle 0. In the case of ACATTA, the binding signal is reported as 2.03 ± 0.0851 fold-change vs cycle 0. Sequence CCGGTA has a binding signal of 0.396 ± 0.0133 fold-change vs cycle 0.

Each sequence was assayed against T2, SALL4 ZFC4 G921D (HT-SELEX) (Mus musculus, UniProt Q8BX22 870-940, G921D) (assay: HT-SELEX; high values mean tight binding). Details: protein: recombinant; vector His6-GST; dsDNA, one strand shown.
T2 sequence: T1 sequence with W31R, G52D
Method in brief: as §1
With CCACTC the binding signal was 0.62 ± 0.0734 fold-change vs cycle 0. ATTCGA was tested, and the binding signal was 1.2 ± 0.0363 fold-change vs cycle 0. In the case of TTACAA, the binding signal is reported as 1.81 ± 0.143 fold-change vs cycle 0. TAGCAA showed a binding signal of 1.21 ± 0.0899 fold-change vs cycle 0. With CCTAAC the binding signal was 1 ± 0.0113 fold-change vs cycle 0. GAGTCC was tested, and the binding signal was 0.669 ± 0.013 fold-change vs cycle 0. Work on CATATA yielded a binding signal of 1.71 ± 0.163 fold-change vs cycle 0. With GGCAAA the binding signal was 0.604 ± 0.0748 fold-change vs cycle 0. With CGCTTA the binding signal was 0.684 ± 0.061 fold-change vs cycle 0. For ATCATA, the binding signal was 1.88 ± 0.177 fold-change vs cycle 0. CCTCTC was tested, and the binding signal was 0.687 ± 0.045 fold-change vs cycle 0. Sequence AAGAGA has a binding signal of 1.48 ± 0.103 fold-change vs cycle 0. Sequence AGCTGG has a binding signal of 0.522 ± 0.0592 fold-change vs cycle 0. GACAGA was tested, and the binding signal was 0.903 ± 0.00925 fold-change vs cycle 0. AGTAGG gave a binding signal of 0.989 ± 0.0263 fold-change vs cycle 0. In the case of AAGTAA, the binding signal is reported as 1.91 ± 0.204 fold-change vs cycle 0. TACTAA showed a binding signal of 1.87 ± 0.135 fold-change vs cycle 0. TATAAA gave a binding signal of 2.14 ± 0.302 fold-change vs cycle 0. In the case of CTCAGC, the binding signal is reported as 0.525 ± 0.071 fold-change vs cycle 0. Work on ACTTAA yielded a binding signal of 1.85 ± 0.222 fold-change vs cycle 0. ATGAAG gave a binding signal of 1.51 ± 0.124 fold-change vs cycle 0. Work on AAGTAG yielded a binding signal of 1.39 ± 0.0907 fold-change vs cycle 0. With AACCGT the binding signal was 0.826 ± 0.0315 fold-change vs cycle 0. In the case of CAGAAG, the binding signal is reported as 0.93 ± 0.0319 fold-change vs cycle 0. GACTTA showed a binding signal of 1.33 ± 0.102 fold-change vs cycle 0. GACACA gave a binding signal of 0.837 ± 0.0392 fold-change vs cycle 0. With ATACAG the binding signal was 1.36 ± 0.0886 fold-change vs cycle 0. CTCTAC gave a binding signal of 0.954 ± 0.0195 fold-change vs cycle 0. For CGTTAA, the binding signal was 1.17 ± 0.0825 fold-change vs cycle 0. In the case of ACAGAC, the binding signal is reported as 0.865 ± 0.0133 fold-change vs cycle 0. AATCTG showed a binding signal of 1.25 ± 0.0941 fold-change vs cycle 0. With ATACAT the binding signal was 1.83 ± 0.109 fold-change vs cycle 0. GATCCC gave a binding signal of 0.711 ± 0.017 fold-change vs cycle 0. CAGACC showed a binding signal of 0.553 ± 0.0477 fold-change vs cycle 0. For ATTCTA, the binding signal was 1.81 ± 0.213 fold-change vs cycle 0. GCAGAA gave a binding signal of 0.688 ± 0.0217 fold-change vs cycle 0. For TACAAA, the binding signal was 1.67 ± 0.0747 fold-change vs cycle 0. With AAATAC the binding signal was 1.59 ± 0.0866 fold-change vs cycle 0. ACATTA was tested, and the binding signal was 1.81 ± 0.142 fold-change vs cycle 0. Work on CCGGTA yielded a binding signal of 0.501 ± 0.0627 fold-change vs cycle 0.
